Screening data from PubChem BioAssay.
The sample as a whole holds a higher share of hits than the screen did.
GALK inhibitor: inhibits human galactokinase; recombinant GALK, Kinase-Glo ATP luminescence, 1 h; Potency, µM (top dose mostly 57.5 µM), for the others: at the top dose activity, negative = inhibition, most hits filed as inhibitors; 44,000 tested, under 10 active;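 also: plate controls were full GALK reaction for no effect and reaction lacking GALK for full effect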
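Compounds were pinned into ATP buffer, then GALK-galactose mix was added (final 5 nM enzyme, 35 uM ATP, 100 uM galactose, pH 8.0). After 1 h at room temperature, Kinase-Glo Plus was added and luminescence read.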
NTMT1 inhibitor: blocks human N-terminal methyltransferase 1 activity | Potency, µM (highest dose often 114 µM), for the others: at the top dose activity change, negative = inhibition, hits mostly inhibitors | 59,000 compounds, 2.5% hits | NTMT1 MTase-Glo SAH luminescence, purified enzyme;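 also: potency is read from the fitted curve at half-maximal effect; plate controls were DMSO vehicle for no effect and no enzyme for full effect; nearly all actives have a fitted effect of over 65% in size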
Target sequence (Q9BV86 whole entry, looked up): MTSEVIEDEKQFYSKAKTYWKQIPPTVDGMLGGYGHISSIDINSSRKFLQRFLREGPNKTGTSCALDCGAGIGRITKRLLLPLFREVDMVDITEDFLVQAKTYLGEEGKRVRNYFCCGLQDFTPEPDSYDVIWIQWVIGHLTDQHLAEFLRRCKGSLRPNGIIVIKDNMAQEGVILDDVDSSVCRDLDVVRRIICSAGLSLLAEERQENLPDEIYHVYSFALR
PTAP-TSG101 blk: TSG101-PTAP interaction inhibition, HIV-1 budding | Q99816 | Fluorescence polarization, FITC-PTAP peptide/Tsg101, 20 min | Potency, µM (series often up to 115 µM), usual class: inhibitors | 44,000 tested, under 10 active | AID 1347069; also: potency is read from the fitted curve at half-maximal effect; 0% is about no effect
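Steps: Tsg101 binding domain (10 uM final) in HEPES pH 7.5/NaCl/Tween 20/EDTA/TCEP; add compound; add FITC-PTAP peptide (50 nM final); incubate 20 min r.t.; read polarization.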
HTT-AS promoter: activators of huntingtin-antisense promoter activity. Potency, µM (titrated, usually from 57.5 µM), for the others: at the highest dose activity change, positive = activation, usual class: activators. AID 1508624. 48,000 compounds, 0.24% hits. HEK293 HTT-AS promoter firefly luciferase reporter, 24 h; response scale: percent change from vehicle, -100% = no light; also: potency is read from the fitted curve at half-maximal effect; nearly all actives have a fitted effect of over 55% in size
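Firefly luciferase readout (Dual-Glo, 10 min RT) after 24 h, 37 °C compound exposure (final up to 57.5 uM) of HEK293 reporter cells cultured 24 h beforehand; PTC124 at 50 uM final as control inhibitor; activity scaled vehicle 0%, zero RLU -100%.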
HTT promoter inh: HTT promoter inhibition; HEK293 HTT promoter firefly luciferase reporter, 24 h; Potency, µM (top dose mostly 57.5 µM), without a hit: at the highest dose activity change, negative = inhibition, usual class: inhibitors; 48,000 compounds, 0.93% hits; AID 1508623; also: potency is read from the fitted curve at half-maximal effect; nearly all actives have a fitted effect of over 50% in size
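Quantitative HTS used concentration series of up to 57.5 uM final on HEK293 luciferase reporter cells, 24 h at 37 degrees C. Readout was Dual-Glo firefly luminescence.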
B2AR arrestin ag: beta-arrestin recruitment by human beta2-adrenergic receptor ligands | P07550 | HTLA Tango cells, beta-arrestin recruitment, luciferase luminescence, 18 h | Potency, µM (titrated, usually from 46.1 µM), hits mostly activators | 44,000 tested, under 10 active;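 also: potency is read from the fitted curve at half-maximal effect; 0% = DMSO and full agonism = EC100 isoproterenol or metaproterenol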
Target sequence (P07550 whole entry, looked up): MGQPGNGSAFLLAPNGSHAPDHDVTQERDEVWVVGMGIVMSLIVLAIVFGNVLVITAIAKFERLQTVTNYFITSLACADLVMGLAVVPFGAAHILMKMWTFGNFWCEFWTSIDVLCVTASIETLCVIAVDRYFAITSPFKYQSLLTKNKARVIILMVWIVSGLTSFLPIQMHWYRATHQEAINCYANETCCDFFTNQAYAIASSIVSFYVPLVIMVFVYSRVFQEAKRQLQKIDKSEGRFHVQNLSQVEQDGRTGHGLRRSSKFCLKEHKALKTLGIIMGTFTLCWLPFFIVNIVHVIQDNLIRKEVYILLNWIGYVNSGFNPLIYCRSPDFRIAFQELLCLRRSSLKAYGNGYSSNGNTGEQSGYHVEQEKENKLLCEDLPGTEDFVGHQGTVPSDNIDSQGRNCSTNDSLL
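Tango cells expressing recombinant beta2-AR and beta-arrestin were treated with compounds (up to 46 microM titration) in DMEM with 1% FBS for 18 hr at 37 degrees C. Beta-arrestin recruitment drove tTA-dependent luciferase, read by luminescence; curves were fitted and classed.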
An asterisk follows results filed as active; ! = not confirmed by another sample; [ ] = remark or other dose. Calls follow the shape of the dose curve; as a rule, active = well fitted curve in the direction sought with a large enough effect; inconclusive = small, poorly fitted or top-dose-only effect, or another doubt; inactive = no such curve, though single readings can be large; an effect the other way counts as inactive or inconclusive.

COc1cc2ccccc2cc1C(=O)Nc1ccc2oc(-c3cccc(Cl)c3Cl)nc2c1 was read as GALK inhibitor 0.0%, NTMT1 inhibitor 79.4µM*, PTAP-TSG101 blk inactive, HTT-AS promoter 3.2%, HTT promoter inh 8.6% and B2AR arrestin ag inactive.
For Cc1nc2cccc(N)c2c(=O)n1C1CCC(=O)NC1=O (stereo not given) the results were NTMT1 inhibitor 4.0%.
For Oc1ccc(C=Cc2cc(O)cc(O)c2)cc1 the results were NTMT1 inhibitor inconclusive, HTT-AS promoter inconclusive and HTT promoter inh 19.9%.
For COc1ccccc1-c1noc(-c2ccc(N3CCN(c4ccccc4)CC3)c([N+](=O)[O-])c2)n1 the results were GALK inhibitor -11.9%, NTMT1 inhibitor inconclusive, PTAP-TSG101 blk inactive, HTT-AS promoter -14.2%, HTT promoter inh -16.3% and B2AR arrestin ag inactive.
`Cc1nc(-c2ccc(Cl)cc2)sc1CCNC(=O)Cc1ccc(F)cc1` gave GALK inhibitor 0.8%, NTMT1 inhibitor -1.0%, PTAP-TSG101 blk inactive, HTT-AS promoter -38.2%, HTT promoter inh 31.6µM* and B2AR arrestin ag inactive.
For Cc1ccc(C)c(Cn2c(=O)n(CCCCC(=O)NCc3ccc4c(c3)OCO4)c(=O)c3ccccc32)c1 the results were GALK inhibitor -1.5%, NTMT1 inhibitor 89.1µM*, PTAP-TSG101 blk inactive, HTT-AS promoter -20.4%, HTT promoter inh -2.8% and B2AR arrestin ag inactive.
CCCC1CCN(C(=O)CC(c2ccc3c(c2)OCO3)c2c(O)cc(OC)cc2OC)C1 (stereo not given) was read as NTMT1 inhibitor 1.1%[228 µM].
Screening Clc1cccc(-n2ncc3c(NCCCN4CCOCC4)ncnc32)c1 returned GALK inhibitor 2.0%, NTMT1 inhibitor 50.1µM*, PTAP-TSG101 blk inactive, HTT-AS promoter 2.8%, HTT promoter inh -7.8% and B2AR arrestin ag inactive.
Screening COc1ccc(NS(=O)(=O)c2sc3ccc(Cl)cc3c2C)cc1N1CCNCC1 returned NTMT1 inhibitor -4.6%[57.5 µM].
`O=C(NCCN1CCCC1)[C@H](Cc1ccc(OS(=O)(=O)c2cccc3cnccc23)cc1)NS(=O)(=O)c1cccc2cnccc12` gave NTMT1 inhibitor -16.3%.
Cc1ccnc(NC(=O)C(C)c2cccc(C(=O)c3ccccc3)c2)c1 (stereo not given) was read as NTMT1 inhibitor 6.2%[57.5 µM].
`Cc1ccc(NC(=O)c2oc3c(c2C)-c2[nH]ncc2CC3)c(Cl)c1` gave GALK inhibitor 4.1%, NTMT1 inhibitor inconclusive, PTAP-TSG101 blk inactive, HTT-AS promoter 2.24µM*, HTT promoter inh 74.1% and B2AR arrestin ag inactive.
Screening COc1ccc(N2CCN(CCCNC(=O)c3ccc4nc(N5CCCCC5)sc4c3)CC2)cc1 returned GALK inhibitor -0.3%, NTMT1 inhibitor 22.4µM*, PTAP-TSG101 blk inactive, HTT-AS promoter -55.7%, HTT promoter inh inconclusive and B2AR arrestin ag inactive.
Screening Fc1ccc(-c2csc3ncnc(NCc4ccc5c(c4)OCO5)c23)cc1 returned NTMT1 inhibitor -15.4%.
Screening O=C(Nc1ccccc1F)c1ccc2c(Cl)c3c(nc2c1)CCC3 returned GALK inhibitor 3.0%, NTMT1 inhibitor 25.1µM*, PTAP-TSG101 blk inactive, HTT-AS promoter -68.5%, HTT promoter inh 12.6µM* and B2AR arrestin ag inactive.
`Cc1ccc(N2CCN(C(=O)c3cnc(N4CCCCC4)c4ccccc34)CC2)c(C)c1` gave GALK inhibitor -0.7%, NTMT1 inhibitor -1.6%, PTAP-TSG101 blk inactive, HTT-AS promoter -29.1%, HTT promoter inh inconclusive and B2AR arrestin ag inactive.
Screening CCCn1c(/C=C/c2ccccc2)nc2ccccc21 returned GALK inhibitor 0.1%, NTMT1 inhibitor inconclusive, PTAP-TSG101 blk inactive, HTT-AS promoter inconclusive, HTT promoter inh 64.3% and B2AR arrestin ag inactive.
For COc1cccc(N2CCN(C(=O)c3ccc(NC(=O)c4nsc5ccccc45)cc3)CC2)c1 the results were GALK inhibitor -9.1%, NTMT1 inhibitor -12.9%, PTAP-TSG101 blk inactive, HTT-AS promoter -70.5%, HTT promoter inh 14.1µM* and B2AR arrestin ag inactive.
Cc1ccc(S(=O)(=O)Nc2cc(-c3ccc(C#N)s3)ccc2C)cc1 was read as NTMT1 inhibitor 20.7%.
For Cc1ccc(CCNC(=O)c2c[nH]c3ccc(S(=O)(=O)Nc4cccc(C(F)(F)F)c4)cc3c2=O)cc1 the results were GALK inhibitor -1.0%, NTMT1 inhibitor 13.8%, PTAP-TSG101 blk inactive, HTT-AS promoter -43.4%, HTT promoter inh 15.8µM* and B2AR arrestin ag inactive.
Screening O=C(NCCc1nc2ccccc2n1CCCc1ccccc1)C1CCCCC1 returned NTMT1 inhibitor -1.5%.
Screening COc1ccc(CNC(=O)c2cnn(-c3ccccc3)c2-n2cccc2)cc1OC returned GALK inhibitor 4.8%, PTAP-TSG101 blk inactive and B2AR arrestin ag inactive.
[O-][n+]1ccccc1SSc1cccc[n+]1[O-] was read as NTMT1 inhibitor 5.01µM*, HTT-AS promoter -74.5%[25.1 µM] and HTT promoter inh inconclusive.
Screening COc1ccc(C2C=C(c3ccc(Cl)cc3)Nc3nc(-c4ccc(Cl)cc4)nn32)cc1 (stereo not given) returned GALK inhibitor 0.5%, NTMT1 inhibitor 24.7%, PTAP-TSG101 blk inactive, HTT-AS promoter -92.5%, HTT promoter inh 25.1µM* and B2AR arrestin ag inactive.
CCOC(=O)c1ccc(NC(=O)CSc2nnc(CNC(=O)c3ccc(OC)cc3)n2CC)cc1 was read as GALK inhibitor -1.6%, NTMT1 inhibitor 79.4µM*, PTAP-TSG101 blk inactive, HTT-AS promoter 0.2%, HTT promoter inh -3.7% and B2AR arrestin ag inactive.
For Cc1ccccc1-c1noc(-c2nnn(-c3ccccc3C)c2N)n1 the results were GALK inhibitor inconclusive, NTMT1 inhibitor 25.5%, PTAP-TSG101 blk inactive, HTT-AS promoter 0.708µM*, HTT promoter inh 78.5% and B2AR arrestin ag inactive.
`CN1CC[C@@H](c2c(O)cc(O)c3c(=O)cc(-c4ccccc4Cl)oc23)[C@@H](O)C1` gave NTMT1 inhibitor 24.1µM*!, HTT-AS promoter inconclusive and HTT promoter inh inconclusive.
